In PubChem BioAssay (Tox21):
Inconclusive results are not listed. The source made the active and inactive calls. Unless noted, calls come from the whole dose curve; as a rule, active = well fitted curve in the direction sought with a large enough effect in the repeat runs; inconclusive = weak or mixed curves; inactive = no such curve, though single readings can be large; an effect the other way counts as inactive or inconclusive.

What was measured:
[1] = qHTS assay to identify small molecule antagonists of the sonic hedgehog signaling (Shh) pathway (AID 1259369; calls by dose curve; note: nearly all actives have a fitted effect of over 45% in size)
Procedure, shortened: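 Luminescence readout: firefly Luc under Gli1 response element in 3T3Gli1-Luc cells (NIH/3T3 clone). Antagonist mode, stimulation by conditioned medium; compound exposure 24hr at 37 C, 5% CO2.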

[2] = molecular target: Estrogen receptor beta (Homo sapiens) (UniProt Q92731); assay: qHTS assay to identify small molecule antagonists of the estrogen receptor beta (ER-beta) signaling pathway (AID 1259378; active = well fitted inhibition curve with a large enough effect in the signal ratio in the repeat runs, not every such curve was filed as active; the % refers to the signal ratio)
Chain of Estrogen receptor beta (Homo sapiens) (Q92731 whole entry, looked up): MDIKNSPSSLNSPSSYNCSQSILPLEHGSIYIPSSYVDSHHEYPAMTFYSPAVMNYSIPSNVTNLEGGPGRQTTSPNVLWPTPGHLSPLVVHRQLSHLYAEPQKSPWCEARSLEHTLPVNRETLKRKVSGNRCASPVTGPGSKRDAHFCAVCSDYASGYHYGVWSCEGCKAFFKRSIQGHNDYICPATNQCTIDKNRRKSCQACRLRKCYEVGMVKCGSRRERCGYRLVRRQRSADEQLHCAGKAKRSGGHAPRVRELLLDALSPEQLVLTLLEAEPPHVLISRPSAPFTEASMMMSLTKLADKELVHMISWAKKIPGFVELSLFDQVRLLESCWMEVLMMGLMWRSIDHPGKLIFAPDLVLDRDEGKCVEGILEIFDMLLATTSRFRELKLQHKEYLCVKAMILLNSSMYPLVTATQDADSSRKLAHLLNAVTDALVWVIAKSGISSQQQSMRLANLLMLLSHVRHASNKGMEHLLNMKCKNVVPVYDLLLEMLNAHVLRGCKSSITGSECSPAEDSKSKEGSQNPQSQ
Procedure, shortened: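 ER-beta-UAS-bla HEK293T cells in 2% charcoal-stripped FBS medium treated with compound plus 1nM final 17-beta-estradiol for 16 hr at 37C. Beta-lactamase reporter read by FRET substrate fluorescence after 2 hours at room temperature.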

[3] = qHTS assay to identify small molecule agonists of the androgen receptor (AR) signaling pathway in the presence of an antagonist - cell viability counter screen (AID 1259379);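 note: MDA-kb2 human breast cancer cells carrying an MMTV luciferase reporter; series mostly up to about 92 µM; nearly all actives have a fitted effect of over 25% in size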
Procedure, shortened: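 Viability counter screen: CellTiter-Fluor fluorescence, measured in the same wells as the luciferase read-out. MDA-kb2 cells, 3,000/well, with nilutamide at 3.0uM final and compounds at 15 concentrations, 16 hr at 37C, 0% CO2.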

[4] = qHTS assay to identify small molecule agonists of the estrogen receptor beta (ER-beta) signaling pathway - cell viability counter screen (AID 1259380); note: nearly all actives have a fitted effect of over 30% in size
Procedure, shortened: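 Luminescence read-out (CellTiter-Glo, 30 min, room temp) taken in the same wells as the beta-lactamase reporter assay; ER-beta-UAS-bla HEK293T cells exposed to DMSO-dissolved compounds for 16 hr at 37C in 2% charcoal-stripped FBS medium.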

[5] = qHTS assay to identify small molecule antagonists of the estrogen receptor beta (ER-beta) signaling pathway - cell viability counter screen (AID 1259382); note: series mostly up to about 92 µM; nearly all actives have a fitted effect of over 55% in size
Procedure, shortened: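 Luminescent ATP read-out (CellTiter-Glo, 30 min, RT) taken in the same wells as the bla reporter assay. HEK293T ER-beta-UAS-bla cells in 2% charcoal-stripped FBS were exposed to compounds with 1nM E2 for 16 hr at 37C.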

[6] = molecular target: Estrogen receptor (Homo sapiens) (UniProt P03372); assay: qHTS assay to identify small molecule agonists of the estrogen receptor alpha (ER-alpha) signaling pathway in the presence of an antagonist (AID 1259383; calls by dose curve; note: top concentration of the series differs between compounds; nearly all actives have a fitted effect of over 15% in size)
Chain of Estrogen receptor (Homo sapiens) (P03372 whole entry, looked up): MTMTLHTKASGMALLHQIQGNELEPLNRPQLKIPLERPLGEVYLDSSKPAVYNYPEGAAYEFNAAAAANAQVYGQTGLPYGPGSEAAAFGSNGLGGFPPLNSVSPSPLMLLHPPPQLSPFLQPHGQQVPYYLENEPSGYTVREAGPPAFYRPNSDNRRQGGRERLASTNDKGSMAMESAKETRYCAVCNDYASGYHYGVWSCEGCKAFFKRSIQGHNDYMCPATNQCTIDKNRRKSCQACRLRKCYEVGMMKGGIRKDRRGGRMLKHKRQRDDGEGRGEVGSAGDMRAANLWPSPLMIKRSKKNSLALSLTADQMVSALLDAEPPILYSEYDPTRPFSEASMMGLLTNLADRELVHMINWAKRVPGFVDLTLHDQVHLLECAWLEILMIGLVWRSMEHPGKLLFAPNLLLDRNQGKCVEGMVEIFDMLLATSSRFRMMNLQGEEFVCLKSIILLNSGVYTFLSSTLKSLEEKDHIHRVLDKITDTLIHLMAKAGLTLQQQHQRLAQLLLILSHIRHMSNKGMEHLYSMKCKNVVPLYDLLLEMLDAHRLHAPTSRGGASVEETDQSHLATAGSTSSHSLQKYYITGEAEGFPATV
Procedure, shortened: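 Luciferase luminescence (ONE-Glo, 30min at room temperature) measured in VM7Luc4E2 cells after 22hr compound exposure at 15 concentrations, with 10.0nM ICI-182,780 final present; cells express endogenous ER-alpha and carry four EREs upstream of luciferase.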

[7] = qHTS assay to identify small molecule agonists or antagonists of the thyroid stimulating hormone receptor (TSHR) signaling pathway - wild type cell line counter screen (AID 1259384; calls by dose curve)
Procedure, shortened: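 Wild-type Hek293 cells, 800/well, 18 h at 37C, then compound with Ro20-1724 for 30 min RT. cAMP by HTRF (cAMP-d2/anti-cAMP cryptate), 1 h RT, fluorescence read. 15 concentrations, triplicates.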

[8] = molecular target: Thyrotropin receptor (Homo sapiens) (UniProt P16473); assay: qHTS assay to identify small molecule antagonists of the thyroid stimulating hormone receptor (TSHR) signaling pathway (AID 1259385; calls by dose curve; note: nearly all actives have a fitted effect of over 20% in size)
Chain of Thyrotropin receptor (Homo sapiens) (P16473 whole entry, looked up): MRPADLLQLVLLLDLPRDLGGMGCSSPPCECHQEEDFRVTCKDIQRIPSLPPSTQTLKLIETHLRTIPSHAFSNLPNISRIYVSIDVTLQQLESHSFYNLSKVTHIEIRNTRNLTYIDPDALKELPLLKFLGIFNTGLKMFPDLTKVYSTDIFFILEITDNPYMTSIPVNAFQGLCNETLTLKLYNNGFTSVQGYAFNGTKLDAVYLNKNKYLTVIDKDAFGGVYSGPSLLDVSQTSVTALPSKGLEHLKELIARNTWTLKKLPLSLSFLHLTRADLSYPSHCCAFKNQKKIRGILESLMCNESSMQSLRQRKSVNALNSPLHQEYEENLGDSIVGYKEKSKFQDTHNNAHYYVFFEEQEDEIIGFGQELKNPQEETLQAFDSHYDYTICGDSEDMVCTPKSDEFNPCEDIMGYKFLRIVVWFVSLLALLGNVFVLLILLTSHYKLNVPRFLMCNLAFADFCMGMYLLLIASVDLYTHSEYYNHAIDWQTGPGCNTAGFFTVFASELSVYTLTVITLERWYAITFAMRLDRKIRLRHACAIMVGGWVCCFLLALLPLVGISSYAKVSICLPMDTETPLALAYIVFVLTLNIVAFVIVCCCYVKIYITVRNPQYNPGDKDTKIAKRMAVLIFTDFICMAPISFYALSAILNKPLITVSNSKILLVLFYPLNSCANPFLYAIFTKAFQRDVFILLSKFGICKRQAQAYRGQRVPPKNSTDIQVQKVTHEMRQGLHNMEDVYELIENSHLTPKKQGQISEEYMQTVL
Procedure, shortened: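 TSHR-HEK293 cells (800/well) plated 18 h, then compounds with Ro20-1724 and TSH at 1.5 ng/mL final, 30 min at room temperature. cAMP quantified by HTRF (cAMP-d2/anti-cAMP-cryptate, 1 h); 15 concentrations in triplicate.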

[9] = qHTS assay to identify small molecule agonists of the estrogen receptor alpha (ER-alpha) signaling pathway in the presence of an antagonist - cell viability counter screen (AID 1259386);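 note: series mostly up to about 92 µM; cells exposed to compounds for 22 h at 37 °C before the viability read; nearly all actives have a fitted effect of over 30% in size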
Procedure, shortened: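 Read-out: CellTiter-Fluor fluorescence after 1hr reagent incubation, measured in the same wells as the luciferase readout. VM7Luc4E2 cells were exposed to 15 compound concentrations with 10.0nM ICI-182,780 for 22hr at 37C.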

[10] = molecular target: Progesterone receptor (Homo sapiens) (UniProt P06401); assay: qHTS assay to identify small molecule agonists of the progesterone receptor (PR) signaling pathway (AID 1346784; calls by dose curve; note: nearly all actives have a fitted effect of over 30% in size)
Chain of Progesterone receptor (Homo sapiens) (P06401 whole entry, looked up): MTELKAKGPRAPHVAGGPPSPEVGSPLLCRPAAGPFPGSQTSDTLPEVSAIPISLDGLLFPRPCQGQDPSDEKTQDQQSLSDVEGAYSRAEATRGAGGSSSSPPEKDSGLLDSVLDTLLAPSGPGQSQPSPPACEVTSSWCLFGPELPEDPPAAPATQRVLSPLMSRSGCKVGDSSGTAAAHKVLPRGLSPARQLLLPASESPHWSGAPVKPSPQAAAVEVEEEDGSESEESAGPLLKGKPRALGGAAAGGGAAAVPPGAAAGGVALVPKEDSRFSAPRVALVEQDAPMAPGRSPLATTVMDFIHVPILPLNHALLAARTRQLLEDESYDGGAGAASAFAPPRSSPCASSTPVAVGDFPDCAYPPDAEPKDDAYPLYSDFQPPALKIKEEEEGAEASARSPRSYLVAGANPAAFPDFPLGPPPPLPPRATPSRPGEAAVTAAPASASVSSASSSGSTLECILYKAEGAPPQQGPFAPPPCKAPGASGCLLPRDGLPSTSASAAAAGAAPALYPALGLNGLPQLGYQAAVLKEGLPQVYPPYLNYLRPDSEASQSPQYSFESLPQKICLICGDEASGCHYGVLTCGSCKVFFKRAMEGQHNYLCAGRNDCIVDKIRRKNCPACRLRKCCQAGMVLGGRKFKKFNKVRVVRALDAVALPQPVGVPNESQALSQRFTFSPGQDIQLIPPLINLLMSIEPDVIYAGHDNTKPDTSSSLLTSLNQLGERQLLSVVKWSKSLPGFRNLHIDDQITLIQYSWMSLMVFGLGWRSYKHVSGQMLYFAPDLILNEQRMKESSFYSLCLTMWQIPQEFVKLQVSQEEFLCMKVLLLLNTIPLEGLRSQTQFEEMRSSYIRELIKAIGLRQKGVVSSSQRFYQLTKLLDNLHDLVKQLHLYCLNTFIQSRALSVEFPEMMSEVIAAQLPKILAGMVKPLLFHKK
Procedure, shortened: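 Reporter assay, GripTite PR-UAS-bla HEK 293T cells: 16 hr exposure to DMSO-dissolved compounds at 37C, 5% CO2, in steroid-depleted (2% charcoal-stripped FBS) medium; beta-lactamase measured by FRET fluorescence.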

[11] = molecular target: Progesterone receptor (Homo sapiens) (UniProt P06401); assay: qHTS assay to identify small molecule antagonists of the progesterone receptor (PR) signaling pathway (AID 1346795; active = well fitted inhibition curve with a large enough effect in the signal ratio in the repeat runs, not every such curve was filed as active; the % refers to the signal ratio)
Procedure, shortened: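 Stimulus R5020 at 1 nM final; cells HEK293T PR-UAS-bla; medium with 2% charcoal-stripped FBS; compound exposure 16 hr at 37C, 5% CO2; detection by FRET beta-lactamase substrate, 2 hr, room temperature.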

[12] = qHTS assay to identify small molecule antagonists of the progesterone receptor (PR) signaling pathway - cell viability counter screen (AID 1346798); note: series mostly up to about 92 µM; nearly all actives have a fitted effect of over 50% in size
Procedure, shortened: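 In the same plates used for the beta-lactamase readout, cell viability of compound- and R5020-treated PR-UAS-bla HEK293T cells (16 hr, 37C) was assessed by CellTiter-Glo luminescence.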

[13] = qHTS assay to identify small molecule agonists of the progesterone receptor (PR) signaling pathway - cell viability counter screen (AID 1346799; calls by dose curve; note: nearly all actives have a fitted effect of over 45% in size)
Procedure, shortened: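 Multiplexed viability read: CellTiter-Glo luminescence, 30 min RT, following LiveBLAzer FRET measurement on PR-UAS-bla HEK293T cells exposed to compounds 16 hr.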

[14] = qHTS assay to identify small molecule antagonists of the TGF-beta/Smad signaling pathway - cell viability counter screen (AID 1346824); note: nearly all actives have a fitted effect of over 50% in size
Procedure, shortened: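 SBE-bla HEK 293T cells, incubated overnight, then compound plus 0.25 ng/mL TGF-beta1 (stock added) for 5 hr at 37 C. Viability was read in the same wells by CellTiter-Glo luminescence after 30 min at room temperature.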

[15] = qHTS assay to identify small molecule agonists of the TGF-beta/Smad signaling pathway - cell viability counter screen (AID 1346829); note: top concentration of the series differs between compounds; nearly all actives have a fitted effect of over 45% in size
Procedure, shortened: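 Here the cytotoxicity of library compounds is measured in SBE-bla HEK 293T cells treated for 5 hr, using CellTiter-Glo added to wells already read for the beta-lactamase reporter.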

[16] = qHTS assay to identify small molecule agonists of the TGF-beta/Smad signaling pathway (AID 1346859; active = well fitted activation curve with a large enough effect in the signal ratio in the repeat runs, not every such curve was filed as active; the % refers to the signal ratio; note: series mostly up to about 77 µM)
Procedure, shortened: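 Screening used HEK 293T SBE-bla cells at 4,000/well. Test agents: 5 hr, 37 C. Detection: FRET substrate, 2 hr RT, then excitation 405 nm with emissions at 460 and 530 nm.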

[17] = Human pregnane X receptor (PXR) small molecule agonists, qHTS cell viability counter screen (AID 1346977); note: nearly all actives have a fitted effect of over 50% in size
Procedure, shortened: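 In each well, the PXR reporter HepG2 line was checked for viability: CellTiter-Fluor reagent added 23hr post-dosing, fluorescence read after 1hr incubation at 37C.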

[18] = molecular target: Thyrotropin-releasing hormone receptor (Homo sapiens) (UniProt P34981); assay: qHTS assay to identify small molecule antagonists of the thyrotropin-releasing hormone receptor (TRHR) signaling pathway (AID 1346877; active = well fitted inhibition curve with a large enough effect in the repeat runs, not every such curve was filed as active; note: series mostly up to about 51 µM)
Chain of Thyrotropin-releasing hormone receptor (Homo sapiens) (P34981 whole entry, looked up): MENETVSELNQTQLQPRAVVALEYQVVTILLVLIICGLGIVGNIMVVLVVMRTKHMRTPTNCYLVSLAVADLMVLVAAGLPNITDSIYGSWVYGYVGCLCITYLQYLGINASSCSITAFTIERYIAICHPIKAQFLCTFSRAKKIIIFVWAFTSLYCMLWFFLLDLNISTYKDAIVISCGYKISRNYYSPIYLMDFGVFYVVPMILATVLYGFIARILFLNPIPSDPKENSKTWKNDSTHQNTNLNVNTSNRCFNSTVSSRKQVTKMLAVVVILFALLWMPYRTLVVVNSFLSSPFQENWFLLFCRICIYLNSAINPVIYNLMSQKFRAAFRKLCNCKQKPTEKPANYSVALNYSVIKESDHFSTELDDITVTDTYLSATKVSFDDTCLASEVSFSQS
Procedure, shortened: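 HEK293/TRHR cells, 18 h, 37 °C; Ca2+ dye 2 h; cpd 5 min RT; TRH 1 nM final; fluorescence read 3 min, 1 s intervals; 15 concs, triplicate.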

[19] = molecular target: Thyrotropin-releasing hormone receptor (Homo sapiens) (UniProt P34981); assay: qHTS assay to identify small molecule agonists of the thyrotropin-releasing hormone receptor (TRHR) signaling pathway (AID 1346891; calls by dose curve; note: series mostly up to about 58 µM)
Procedure, shortened: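 Readout was intracellular calcium fluorescence in TRHR-Hek293 cells. Cells were incubated 18 h, dye-loaded 2 h at 37 °C, and treated with compound in agonist mode.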
% is set by controls: 0 for no effect and ±100 for the full control effect.

CC(C)OC(=O)c1ccccc1
inactive: Potency [1] | outcome [2] | Potency [3] | Potency [4] | Potency [5] | Potency [6] | outcome [7] | Potency [8] | Potency [9] | Potency [10] | Potency [11] | Potency [12] | Potency [13] | Potency [14] | outcome [15] | outcome [16] | Potency [17]

CCCc1cc(C(N)=S)ccn1
inactive: Potency [1] | Potency [3] | Potency [4] | Potency [5] | Potency [6] | outcome [7] | Potency [8] | Potency [9] | Potency [10] | Potency [11] | Potency [12] | Potency [13] | Potency [14] | outcome [16] | Potency [17]

CCN(Cc1ccncc1)C(=O)C(CO)c1ccccc1 (stereo unspecified)
inactive: Potency [1] | outcome [2] | Potency [3] | Potency [5] | outcome [7] | Potency [8] | Potency [9] | Potency [10] | Potency [11] | Potency [13] | Potency [14] | outcome [15] | outcome [16] | outcome [18] | outcome [19] | Potency [17]

ClC(Cl)(Br)Br
inactive: Potency [1] | outcome [2] | Potency [3] | Potency [4] | Potency [5] | Potency [6] | Potency [8] | Potency [9] | Potency [10] | Potency [11] | Potency [13] | Potency [14] | outcome [15] | outcome [16] | Potency [17]

CCCCOCCOCCOCCCC
inactive: Potency [1] | outcome [2] | Potency [3] | Potency [4] | Potency [5] | outcome [7] | Potency [8] | Potency [9] | Potency [10] | Potency [11] | Potency [12] | Potency [14] | outcome [15] | outcome [16] | outcome [18] | outcome [19] | Potency [17]

CCCCCCCCCCCCCC=O
inactive: activity change, negative = inhibition [1] 13.4% [at 8.39 µM] | activity, negative = inhibition [2] -23.6% [at 8.39 µM] | activity change, negative = cytotoxicity [3] -0.261% [at 8.39 µM] | activity change, negative = cytotoxicity [4] -3.43% [at 8.39 µM] | activity change, negative = cytotoxicity [5] -3.46% [at 8.39 µM] | activation [6] -0.924% [at 8.39 µM] | cAMP activity change [7] 0.631% [at 8.39 µM] | activity change, negative = inhibition [8] -5.31% [at 8.39 µM] | activity change, negative = cytotoxicity [9] 2.15% [at 8.39 µM] | activation [10] -0.302% [at 8.39 µM] | activity change, negative = inhibition [11] 6.1% [at 8.39 µM] | activity change, negative = cytotoxicity [13] 5.7% [at 8.39 µM] | activity change, negative = cytotoxicity [15] 12.8% [at 6.97 µM] | activation [16] -2.78% [at 6.97 µM] | activity, negative = inhibition [18] -5.43% [at 4.65 µM] | activation [19] 0.0389% [at 5.23 µM] | activity change, negative = cytotoxicity [17] -1.66% [at 8.39 µM]

N=C(N)c1ccc(OCCCOc2ccc(C(=N)N)cc2)cc1
inactive: Potency [1] | outcome [2] | Potency [3] | Potency [4] | Potency [5] | Potency [6] | outcome [7] | Potency [8] | Potency [9] | Potency [10] | Potency [11] | Potency [12] | Potency [13] | Potency [14] | outcome [15] | outcome [16] | Potency [17]

CS(=O)(=O)O
inactive: Potency [1] | outcome [2] | Potency [3] | Potency [4] | Potency [5] | Potency [6] | outcome [7] | Potency [8] | Potency [9] | Potency [10] | Potency [11] | Potency [12] | Potency [13] | outcome [15] | outcome [16] | outcome [19] | Potency [17]

Brc1c(NC2=NCCN2)ccc2nccnc12
inactive: Potency [1] | outcome [2] | Potency [3] | Potency [5] | Potency [8] | Potency [9] | Potency [10] | Potency [11] | Potency [12] | Potency [13] | Potency [14] | outcome [15] | outcome [16]

NCCCNCCSP(=O)(O)O
inactive: activity change, negative = inhibition [1] 21.5% [at 8.39 µM] | activity, negative = inhibition [2] 13.1% [at 8.39 µM] | activity change, negative = cytotoxicity [3] 9.45% [at 8.39 µM] | activity change, negative = cytotoxicity [4] 0.895% [at 8.39 µM] | activity change, negative = cytotoxicity [5] 1.8% [at 8.39 µM] | activation [6] -0.349% [at 8.39 µM] | cAMP activity change [7] -0.261% [at 8.39 µM] | activity change, negative = inhibition [8] -3.62% [at 8.39 µM] | activity change, negative = cytotoxicity [9] -0.352% [at 8.39 µM] | activity change, negative = cytotoxicity [12] 1.3% [at 8.39 µM] | viability change, negative = cytotoxic [14] 10.3% [at 6.97 µM] | activity change, negative = cytotoxicity [15] -10% [at 6.97 µM] | activation [16] 0.256% [at 6.97 µM] | activity, negative = inhibition [18] 2.65% [at 4.65 µM] | activation [19] -0.402% [at 5.23 µM] | activity change, negative = cytotoxicity [17] 7.22% [at 8.39 µM]

COc1ccc2c(c1)CCCC2=O
inactive: Potency [1] | Potency [3] | Potency [4] | Potency [5] | Potency [6] | Potency [9] | Potency [10] | Potency [11] | Potency [12] | Potency [13] | Potency [14] | outcome [15] | outcome [16] | Potency [17]

C1OCOCO1
inactive: Potency [1] | Potency [3] | Potency [4] | Potency [5] | Potency [8] | Potency [9] | Potency [10] | Potency [11] | Potency [13] | outcome [15] | outcome [16] | Potency [17]
